Experiment [1] in a line: NCI Yeast Anticancer Drug Screen. Data for the rad50 strain (AID 155).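 Also: 0% = growth of vehicle-only cultures of the same strain.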 Conditions: S. cerevisiae rad50 strain growth inhibition; at 50.0 µM; stronger effect = higher value. The method in brief: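 Genetically altered yeast (DNA repair pathway); compound treatment; growth inhibition vs vehicle ctrl.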
Experiment [2] can be described thus: NCI Yeast Anticancer Drug Screen. Data for the mec2-1 strain (AID 157). The settings on record: S. cerevisiae mec2-1 strain, at 50.0 µM, stronger effect = higher value. The method in brief: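 Strain: mec2-1 (DNA repair/cell cycle alteration). Compound exposure, then growth measured; inhibition expressed relative to vehicle.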
A short description of experiment [3]: NCI Yeast Anticancer Drug Screen. Data for the sgs1 mgt1 strain (AID 161).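 Also: 0% = growth of cultures given vehicle only.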 The settings on record: S. cerevisiae sgs1 mgt1 strain, at 50.0 µM, stronger effect = higher value. The method in brief: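 Test agents were incubated with a DNA-repair-mutant yeast strain. Growth was then read and compared against vehicle-treated controls.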
A short description of experiment [4]: NCI Yeast Anticancer Drug Screen. Data for the cln2 rad14 strain (AID 165).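 Also: 0% = growth equal to vehicle treated cultures.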 Conditions: S. cerevisiae cln2 rad14 strain, at 50.0 µM, stronger effect = higher value. The method in brief:
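Compounds are applied to the cln2 rad14 yeast strain, and growth is then compared with that of vehicle-treated cultures to give inhibition.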

The nature of experiment [5]: NCI Yeast Anticancer Drug Screen. Data for the bub3 strain (AID 167). Conditions: S. cerevisiae bub3 mutant strain, at 50.0 µM, stronger effect = higher value. The gist of the method: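 Yeast carrying a defined mutation is treated with each compound, and growth is compared with that of vehicle-exposed cells to give inhibition.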
Experiment [6] can be described thus: NCI Yeast Anticancer Drug Screen. Data for the mlh1 rad18 strain (AID 175). Conditions: S. cerevisiae mlh1 rad18 strain growth inhibition; at 50.0 µM; stronger effect = higher value. The gist of the method: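 Read-out is yeast growth inhibition, calculated against vehicle-only controls. The compound was applied to a strain engineered with DNA damage repair alterations.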

The panel holds about 79,000 compounds, 15% with a hit somewhere; the sample as a whole holds those more often. A number with no mark means an inactive call. Activity calls are given as the source filed them. Rule as the data show it: active = growth inhibition above about 70%; inactive = the rest.

Turning to `CC(C)=CCNc1nc(Cl)nc2nc[nH]c12`, the growth inhibition in experiment [1] was -28.1%; in experiment [2], -8%; in experiment [3] it was -59%; in experiment [4], -14.5%; in experiment [5], -19.4%; in experiment [6], -67.7%.
`NC(=O)c1csc(NC2OC(CO)C(O)C(O)C2O)n1` (stereo unspecified): the growth inhibition is 23.1% in experiment [1]; -8.8% in experiment [2]; 0.05% in experiment [3]; 14.8% in experiment [4]; -0.25% in experiment [5]; -0.05% in experiment [6].
Turning to `CCCCCCCC(=O)Oc1ccccc1`, the growth inhibition was 14.1% in experiment [1]; -10.5% in experiment [2]; -0.75% in experiment [3]; -10% in experiment [4]; -2.3% in experiment [5]; -1.2% in experiment [6].
As for `Cc1ccc(Cl)c(NC(=O)c2ccccc2Cl)c1`, the growth inhibition in experiment [1] was 6.2%; in experiment [2], 8.2%; in experiment [3] it was 18.8%; in experiment [4] it was -8%; in experiment [5] it was 12.4%; in experiment [6], 30.9%.
With `CCCCC(CC)COCCC(=O)O` (stereo unspecified), the growth inhibition in experiment [1] was -9.55%; in experiment [2] it was -8.55%; in experiment [3], -4.25%; in experiment [4] it was -55.9%; in experiment [5], -19.8%; in experiment [6] it was -18.8%.
For `O=C1NN=CN2C(=O)CCC12` (stereo unspecified), the growth inhibition in experiment [1] is 26.4%; in experiment [2], 3.45%; in experiment [3], 14.3%; in experiment [4] it was 4.15%; in experiment [5], 14.4%; in experiment [6], -3.4%.
Turning to `CC(=O)/C(=C\c1ccc([N+](=O)[O-])o1)C(=O)CCN(C)C`, the growth inhibition in experiment [1] was 25.1%; in experiment [2] it was 38.4%; in experiment [3], 63%; in experiment [4] it was 22.9%; in experiment [5], 39.5%; in experiment [6], 84.8% (active).
On to `COc1cc2nc(C(O)C(O)c3nc4cc(OC)c(OC)cc4[nH]3)[nH]c2cc1OC` (stereo unspecified), for which the growth inhibition in experiment [1] was -8%; in experiment [2] it was 3.35%; in experiment [3] it was 19.6%; in experiment [4], 6.85%; in experiment [5], -1.1%; in experiment [6], 38.7%.
With `CCC(c1ccccc1)C(C(=O)O)C(=O)O` (stereo unspecified), the growth inhibition in experiment [1] is 5.95%; in experiment [2], -5.35%; in experiment [3], 0.55%; in experiment [4], -16.8%; in experiment [5] it was 6.35%; in experiment [6] it was 6.65%.
As to `CCC1CCN(CC)CC1`, the growth inhibition in experiment [1] is 3.1%; in experiment [2] it was -37.4%; in experiment [3], 3.2%; in experiment [4], 1.8%; in experiment [5], -19.6%; in experiment [6], -4.1%.
Turning to `CCCCCCC/C=C\C=O`, the growth inhibition in experiment [1] is 7.2%; in experiment [2], 16.9%; in experiment [3] it was 7.95%; in experiment [4], -1.25%; in experiment [5], 1%; in experiment [6], 3.7%.
Regarding `Nc1ccn([C@@H]2C=C(CO)[C@@H](O)[C@H]2O)c(=O)n1`, the growth inhibition is -16.1% in experiment [1]; -20.6% in experiment [2]; -22.5% in experiment [3]; -13.3% in experiment [4]; -10.4% in experiment [5]; -21.9% in experiment [6].
With `CC(C)N(C(=O)c1cccc([N+](=O)[O-])c1)C(C)C`, the growth inhibition in experiment [1] is 14.6%; in experiment [2], 11.2%; in experiment [3], 7.5%; in experiment [4] it was -30.9%; in experiment [5], -4.1%; in experiment [6], 15.8%.
For the molecule `Cc1cc(Cl)cc2c1NC(=O)C2(O)CC(=O)c1ccco1` (stereo unspecified), the growth inhibition was 6.55% in experiment [1]; -12.4% in experiment [2]; -13.8% in experiment [3]; 9.65% in experiment [4]; -11.7% in experiment [5]; -4.65% in experiment [6].
Consider `Oc1ccc(N=Nc2ccccc2)c(O)c1`, for which the growth inhibition in experiment [1] was 54%; in experiment [2] it was 29.1%; in experiment [3], 43.5%; in experiment [4], -18.9%; in experiment [5], 46%; in experiment [6], 64%.
Take `Clc1ccc(CSc2cnnc3c(Br)cccc23)c(Cl)c1`: the growth inhibition in experiment [1] is -5.3%; in experiment [2], -11.5%; in experiment [3] it was -10.8%; in experiment [4], -39.2%; in experiment [5], 1.8%; in experiment [6], 0.85%.
For the molecule `CN(C)CCCN1CCc2c([nH]c3ccccc23)C1c1cccnc1` (stereo unspecified), the growth inhibition is -3.35% in experiment [1]; -14.8% in experiment [2]; -0.45% in experiment [3]; -0.75% in experiment [4]; -6.2% in experiment [5]; -21.1% in experiment [6].
As to `CC(C)C(C(=O)O)C(=O)O`, the growth inhibition is 3.55% in experiment [1]; 10.5% in experiment [2]; 4.75% in experiment [3]; 1.25% in experiment [4]; 3.9% in experiment [5]; 19.1% in experiment [6].
Regarding `COc1ccc2c(c1)CC/C2=N/O`, the growth inhibition was -10.7% in experiment [1]; 3.05% in experiment [2]; -4.5% in experiment [3]; -21.3% in experiment [4]; -22.8% in experiment [5]; 2.1% in experiment [6].
Regarding `CC1(C)CC(C#N)CC(C)(C)N1O`, the growth inhibition in experiment [1] was 1.9%; in experiment [2], -0.75%; in experiment [3] it was 0.5%; in experiment [4], -20.9%; in experiment [5], -4.8%; in experiment [6], -0.95%.
For the molecule `O=C(O)[Si](c1ccccc1)(c1ccccc1)c1ccccc1`, the growth inhibition is 43.7% in experiment [1]; 25.9% in experiment [2]; 39.6% in experiment [3]; 4.8% in experiment [4]; 20.1% in experiment [5]; 48.1% in experiment [6].

The values are drawn from PubChem BioAssay (NCI).
